Holding throughout (experiment): universal protein binding microarray (PBM); transcription factors of Arabidopsis thaliana; high values mean tight binding
Common to all, as to conditions: protein: recombinant; tags: GST; chain copies: 2; dsDNA, one strand shown

Experiment [1] addresses T1, GST-ANAC092(1-176) (Arabidopsis thaliana, UniProt Q9FKA0 1-176).
T1 sequence: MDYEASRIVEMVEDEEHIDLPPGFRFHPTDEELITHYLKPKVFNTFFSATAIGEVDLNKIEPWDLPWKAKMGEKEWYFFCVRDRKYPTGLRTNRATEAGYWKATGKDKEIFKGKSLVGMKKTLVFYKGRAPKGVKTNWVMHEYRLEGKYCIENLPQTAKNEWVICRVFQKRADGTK
The method in brief: (§1)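 Binding is expressed as the normalised enrichment score (E-score). Proteins carrying a GST tag, whether NAC-domain, full-length or DNA-binding-domain forms, were induced in cells, and zinc acetate was added for zinc-finger proteins. After purification on glutathione–Sepharose 4B and quantification by A280 or anti-GST western blot, each was applied in duplicate at 200 to 500 nM final to custom all-10-mer Agilent 4 × 180K arrays made double-stranded by primer extension. Gapped and ungapped 8-mers were scored.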

The target in experiment [2] is T2, GST-ANAC019 NAC domain (Arabidopsis thaliana, UniProt Q9C932 14-162).
T2 sequence: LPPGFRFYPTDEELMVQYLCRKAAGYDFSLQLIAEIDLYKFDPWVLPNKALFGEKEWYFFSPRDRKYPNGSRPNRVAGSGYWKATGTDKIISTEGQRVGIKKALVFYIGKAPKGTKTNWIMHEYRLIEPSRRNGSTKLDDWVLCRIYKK
The method in brief: as §1

Experiment [3] deals with T3, GST-ANAC055(1-171) (Arabidopsis thaliana, UniProt Q9LDY8 1-171).
T3 sequence: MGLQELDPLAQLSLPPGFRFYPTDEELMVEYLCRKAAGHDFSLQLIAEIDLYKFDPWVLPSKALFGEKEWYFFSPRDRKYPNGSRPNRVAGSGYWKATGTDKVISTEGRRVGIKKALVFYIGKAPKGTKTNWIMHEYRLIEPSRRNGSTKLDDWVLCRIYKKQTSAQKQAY
The method in brief:
as §1

Experiment [4] addresses T4, GST-ATAF1 NAC domain (Arabidopsis thaliana, UniProt Q39013 7-158).
T4 sequence: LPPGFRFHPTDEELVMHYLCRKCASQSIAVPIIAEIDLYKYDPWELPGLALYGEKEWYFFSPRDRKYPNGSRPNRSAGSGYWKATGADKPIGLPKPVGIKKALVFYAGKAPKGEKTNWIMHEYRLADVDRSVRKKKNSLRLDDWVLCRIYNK
The method in brief:
as §1

For experiment [5], the target named is T5, GST-ANAC092(1-285) full length (Arabidopsis thaliana, UniProt Q9FKA0 1-285).
T5 sequence: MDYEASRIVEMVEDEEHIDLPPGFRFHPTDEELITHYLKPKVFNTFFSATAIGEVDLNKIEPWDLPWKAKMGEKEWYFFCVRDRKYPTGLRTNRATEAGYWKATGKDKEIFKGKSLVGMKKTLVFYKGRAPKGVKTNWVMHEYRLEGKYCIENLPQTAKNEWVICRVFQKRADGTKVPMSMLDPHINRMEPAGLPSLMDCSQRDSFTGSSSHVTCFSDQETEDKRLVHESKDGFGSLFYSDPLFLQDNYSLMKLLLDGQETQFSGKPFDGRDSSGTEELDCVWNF
A digest of the protocol:
as §1

Experiment [6] has as its target T6, GST-NAP(1-166) (Arabidopsis thaliana, UniProt O49255 1-166).
T6 sequence: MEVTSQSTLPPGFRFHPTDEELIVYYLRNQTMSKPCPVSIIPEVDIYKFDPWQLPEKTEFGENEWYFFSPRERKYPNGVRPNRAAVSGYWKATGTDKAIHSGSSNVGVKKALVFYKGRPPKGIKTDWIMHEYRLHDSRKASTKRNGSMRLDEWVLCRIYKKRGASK
The method in brief: as §1

For experiment [7], the target named is T7, GST-NST2(1-184) (Arabidopsis thaliana, UniProt Q9M274 1-184).
T7 sequence: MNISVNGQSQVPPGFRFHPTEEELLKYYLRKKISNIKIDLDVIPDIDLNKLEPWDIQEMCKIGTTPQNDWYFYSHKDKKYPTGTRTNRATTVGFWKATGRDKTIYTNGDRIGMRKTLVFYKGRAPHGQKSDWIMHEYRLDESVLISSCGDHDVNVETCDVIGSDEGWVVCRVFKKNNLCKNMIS
The method in brief: as §1

Experiment [8] concerns the target T8, GST-NTL8 NAC domain (Arabidopsis thaliana, UniProt Q9XIN7 14-156).
T8 sequence: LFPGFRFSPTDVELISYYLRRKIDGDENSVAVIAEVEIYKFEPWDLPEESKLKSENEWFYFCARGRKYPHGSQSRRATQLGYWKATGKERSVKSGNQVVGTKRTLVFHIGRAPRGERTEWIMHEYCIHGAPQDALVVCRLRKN
A digest of the protocol:
as §1

In experiment [9] the target is T9, GST-SND1(1-203) (Arabidopsis thaliana, UniProt Q9LPI7 1-203).
T9 sequence: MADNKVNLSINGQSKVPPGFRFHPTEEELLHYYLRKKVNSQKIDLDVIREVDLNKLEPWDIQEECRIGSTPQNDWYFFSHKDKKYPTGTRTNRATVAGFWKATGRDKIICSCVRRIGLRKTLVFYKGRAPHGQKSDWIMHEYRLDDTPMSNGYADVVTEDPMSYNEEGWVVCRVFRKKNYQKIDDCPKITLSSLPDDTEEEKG
The method in brief:
as §1

In experiment [10] the target is T10, GST-VND3 NAC domain (Arabidopsis thaliana, UniProt Q9FH59 12-162).
T10 sequence: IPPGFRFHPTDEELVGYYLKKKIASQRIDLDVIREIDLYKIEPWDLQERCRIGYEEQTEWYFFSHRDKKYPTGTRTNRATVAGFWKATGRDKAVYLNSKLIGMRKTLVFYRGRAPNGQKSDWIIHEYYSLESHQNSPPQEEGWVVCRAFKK
The method in brief: as §1

Experiment [11] has as its target T11, GST-VND7 NAC domain (Arabidopsis thaliana, UniProt Q9C8W9 9-158).
T11 sequence: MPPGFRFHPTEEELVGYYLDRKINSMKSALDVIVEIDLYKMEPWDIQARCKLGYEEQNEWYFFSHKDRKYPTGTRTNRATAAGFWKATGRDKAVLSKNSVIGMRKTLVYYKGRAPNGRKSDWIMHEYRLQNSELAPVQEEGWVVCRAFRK
The method in brief: as §1

Turning to ATGCCGTA, the binding signal in [1] was found to be 0.373 E-score; in [2], 0.395 E-score; in [3] it was 0.355 E-score; in [4] it was 0.385 E-score; in experiment [5] it was 0.41 E-score; in experiment [6], 0.36 E-score. Also, the binding signal was 0.117 E-score in experiment [7]; 0.0526 E-score in experiment [8]; 0.307 E-score in experiment [9]; 0.412 E-score in [10]; 0.432 E-score in experiment [11].
With CCACACGC, the binding signal in experiment [1] stood at 0.4 E-score; in experiment [2] it was 0.242 E-score; in experiment [3], 0.15 E-score; in experiment [4], 0.155 E-score; in experiment [5], 0.436 E-score; in [6], 0.169 E-score. For the same sequence, the binding signal is 0.144 E-score in experiment [7]; 0.0869 E-score in experiment [8]; 0.213 E-score in [9]; 0.163 E-score in experiment [10]; 0.181 E-score in experiment [11].
Consider GCACGTAA, for which the binding signal in experiment [1] came to 0.461 E-score; in [2], 0.478 E-score; in experiment [3], 0.433 E-score; in experiment [4], 0.381 E-score; in [5], 0.467 E-score; in [6], 0.427 E-score. For the same sequence, the binding signal in experiment [7] turned out to be 0.218 E-score; in [8] it was 0.189 E-score; in experiment [9] it was 0.225 E-score; in [10] it was 0.454 E-score; in experiment [11] it was 0.454 E-score.
As for CACGCTTC, the binding signal in experiment [1] came to 0.37 E-score; in experiment [2], 0.184 E-score; in experiment [3], 0.165 E-score; in experiment [4] it was 0.212 E-score; in [5] it was 0.437 E-score; in [6] it was 0.109 E-score. The binding signal in experiment [7] was 0.188 E-score; in experiment [9], 0.232 E-score; in experiment [10] it was 0.111 E-score; in experiment [11], 0.127 E-score.
On to ACGTTACG, for which the binding signal in [1] amounted to 0.389 E-score; in experiment [2], 0.302 E-score; in experiment [3], 0.299 E-score; in [4] it was 0.268 E-score; in experiment [5], 0.441 E-score; in [6], 0.341 E-score. For the same sequence, the binding signal is 0.287 E-score in experiment [7]; 0.13 E-score in experiment [8]; 0.44 E-score in experiment [9]; 0.333 E-score in experiment [10]; 0.39 E-score in experiment [11].
Consider ACGCAAAC, for which the binding signal in [1] came out at 0.459 E-score; in experiment [2], 0.391 E-score; in experiment [3], 0.265 E-score; in experiment [4] it was 0.258 E-score; in [5], 0.471 E-score; in experiment [6], 0.368 E-score. Further, the binding signal in experiment [7] worked out at 0.357 E-score; in experiment [8], 0.0692 E-score; in [9], 0.431 E-score; in experiment [10], 0.378 E-score; in experiment [11] it was 0.314 E-score.
On to CACGCCAA, for which the binding signal is 0.443 E-score in [1]; 0.185 E-score in experiment [2]; 0.159 E-score in experiment [3]; 0.16 E-score in [4]; 0.451 E-score in [5]; 0.114 E-score in experiment [6]. Also, the binding signal in experiment [7] came out at 0.3 E-score; in experiment [8] it was 0.0657 E-score; in experiment [9], 0.334 E-score; in [10] it was 0.0966 E-score; in experiment [11], 0.114 E-score.

For the origin of these results see article PMC4081100, “A DNA-binding-site landscape and regulatory network analysis for NAC transcription factors in Arabidopsis thaliana”.
